# BAZ2B block – blocks human BAZ2B | AlphaScreen BAZ2B-H3K14Ac peptide displacement | Potency, µM (titrated, usually from 114 µM), for the others: top-dose activity change, negative = inhibition, actives largely listed as inhibitors | hit rate 4.4% among 360,000 | Q9UIF8; also: % is scaled to controls: 0 for no effect and ±100 for the full control effect; nearly all actives have a fitted effect of over 60% in size
#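 AlphaScreen luminescence quantifies BAZ2B engagement of H3K14Ac peptide; the protein and biotinylated peptide are both at 50 nM final, buffer PBS pH 7.4 with 0.01% Tween-20, all steps at room temperature.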
# PLK1 PBD inh – blocks phosphopeptide binding to human PLK1 polo-box domain; Plk1 PBD binding of FITC phosphopeptide, fluorescence polarization; Potency, µM, without a hit: max response, negative = inhibition, actives largely listed as inhibitors; hit rate 2.8% among 360,000; AID 720504; also: series mostly up to about 57 µM; % is scaled to controls: 0 for no effect and ±100 for the full control effect; nearly all actives have a fitted effect of over 65% in size
# Target sequence (P53350 whole entry, looked up, the tested form may be a part): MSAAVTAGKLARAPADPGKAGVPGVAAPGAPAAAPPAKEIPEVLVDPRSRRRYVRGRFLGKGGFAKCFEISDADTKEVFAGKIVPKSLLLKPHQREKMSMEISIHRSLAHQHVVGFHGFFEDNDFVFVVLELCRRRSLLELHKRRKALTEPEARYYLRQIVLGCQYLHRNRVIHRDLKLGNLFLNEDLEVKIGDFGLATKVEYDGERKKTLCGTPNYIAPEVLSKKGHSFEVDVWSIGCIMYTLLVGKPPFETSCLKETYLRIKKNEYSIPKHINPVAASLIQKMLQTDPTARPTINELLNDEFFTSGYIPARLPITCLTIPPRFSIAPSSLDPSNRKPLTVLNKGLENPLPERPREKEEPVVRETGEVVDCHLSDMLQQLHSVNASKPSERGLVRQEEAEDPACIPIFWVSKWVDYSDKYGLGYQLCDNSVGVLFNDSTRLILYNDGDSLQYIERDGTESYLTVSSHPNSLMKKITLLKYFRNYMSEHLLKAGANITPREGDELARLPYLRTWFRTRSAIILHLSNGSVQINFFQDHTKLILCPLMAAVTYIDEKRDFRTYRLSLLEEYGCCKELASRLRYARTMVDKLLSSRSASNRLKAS
# JMJD2A Tudor – inhibitors of human JMJD2A Tudor domain; O75164; AlphaScreen JMJD2A-Tudor / H3K4me3 peptide binding; Potency, µM (highest dose often 114 µM), inactives show top-dose activity change, negative = inhibition, actives largely listed as inhibitors; hit rate 4.4% among 390,000; AID 504339; also: % is scaled to controls: 0 for no effect and ±100 for the full control effect; nearly all actives have a fitted effect of over 50% in size
# G9a block – inhibitors of human histone lysine methyltransferase G9a; Q96KQ7; G9a H3K9 monomethylation, AlphaScreen, 2 h; Potency, µM (highest dose often 102 µM), for the others: at the highest dose activity, negative = inhibition, most hits filed as inhibitors; hit rate 8.8% among 350,000; also: % is scaled to controls: 0 for no effect and ±100 for the full control effect; nearly all actives have a fitted effect of over 75% in size
#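 Using a bead-based AlphaScreen, monomethylated H3K9 product from 2 h room-temperature reactions (G9a 20 nM, peptide 500 nM, SAM 20 uM) was detected with 0.5 ug/mL rabbit anti-H3K9me1 antibody.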
# Sfp inh – blocks B. subtilis Sfp PPTase activity | AID 1490 | Potency, µM, inactives show largest response in the series, negative = inhibition, actives largely listed as inhibitors | Q9F4F7 | Biochemical Sfp PPTase activity, qHTS | hit rate 3.5% among 310,000;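 also: the enzyme is Sfp with the accession as filed and its product quenches rhodamine fluorescence; 0% = enzyme reaction without inhibitor and -100% = no enzyme wells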
#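 Compounds were incubated with enzyme (final 15 nM) for 15 min at room temperature before substrate addition started the reaction. Fluorescence at 525 nm excitation, 598 nm emission was recorded immediately and after 30 minutes.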
# HP1b chromo inh – inhibitors of HP1-beta chromodomain binding to methylated histone tails | hit rate 0.56% among 390,000 | AlphaScreen HP1-beta / biotin-H3K9me3 peptide binding | P83916 | AID 540317 | Potency, µM (top dose mostly 114 µM), without a hit: at the highest dose activity change, negative = inhibition, most hits filed as inhibitors; also: nearly all actives have a fitted effect of over 70% in size
#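 HP1-beta protein (50 nM final) preincubated 30 min at room temperature with biotinylated H3(1-18)K9me3 peptide (50 nM) in PBS pH 7.4, 0.01% Tween-20, then compound added for 30 min. AlphaScreen streptavidin donor/nickel chelate acceptor beads (10 ug/mL final), 30 min dark, luminescence read.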
# The depositor's hits bear a star; u = inconclusive; x = not tested or not shown; [ ] = another dose, or the depositor's remark. The list is not random: actives were taken first. Their share in the collection is about 12%. Calls follow the shape of the dose curve; as a rule, active = well fitted curve in the direction sought with a large enough effect; inconclusive = small, poorly fitted or top-dose-only effect, or another doubt; inactive = no such curve, though single readings can be large; an effect the other way counts as inactive or inconclusive. Potency is read from the fitted curve at half-maximal effect.
SMILES,BAZ2B block,PLK1 PBD inh,JMJD2A Tudor,G9a block,Sfp inh,HP1b chromo inh
CC1OC(OCC2OC(Oc3cc(O)c4c(c3)OC(c3ccc(O)cc3)CC4=O)C(O)C(O)C2O)C(O)C(O)C1O (stereo not given),x,x,x,x,-1%,x
COc1cccc(C(=O)CN2CCN(S(=O)(=O)c3ccc(Cl)cc3)CC2)c1,-17%,x,-16%,10µM*,x,40%
CCOC(=O)C1CCCN(C(=O)c2cc3c(OC)c(OC)c(OC)cc3[nH]2)C1 (stereo not given),2%,-9%,-12%,-6%,8%,29%
C/C(=N/NC(=O)CNc1ccc(C)cc1)c1ccc(Cl)cc1,u,-6%,u,45µM*,5%,-13%
Cc1ccc(N2C(=O)CC(c3ccccc3F)C3=C2COC3=O)cc1Cl (stereo not given),-20%,x,-8%,17%[59 µM],x,56%
Cc1nn(-c2ccc(C(=O)O)cc2)c(N)c1-c1ccccc1,-11%,-13%,-3%[11.4 µM],-32%,13%,45%
CC1=Nn2c(nnc2-c2ccccc2Cl)SC1,1%,-22%,-27%,22µM*,-15%,50%
CCc1ccccc1NC(=O)COc1ccc2c(=O)c(Oc3cc(C)ccc3C)coc2c1,4%,-2%,-15%,-19%,45µM*,24%
Cc1c(N(C)S(=O)(=O)c2cccc(C(=O)NC(C)C)c2)c(=O)n(-c2ccccc2)n1C,-2%,30µM*,-23%,32µM*,79µM*,6%
CCOc1ccc(C(=O)Cc2ccccc2)cc1,x,-4%,10%,x,x,62%
CCN(CC)c1ccc(/C=N/Nc2ccccc2)c(O)c1,45µM*,u,28µM*,u,56µM*,16µM*
COc1ccc(CN2CCN(Cc3cccc(F)c3)CC2)cc1OC,22µM*,-11%,3.2µM*,-11%[2.33 µM],u,u
COC(=O)N1CCC2(CCN(C(=O)Nc3cccc(F)c3)CC2)CC1,x,x,x,-3%[12.7 µM],7%,x
Cc1ccnc(Nc2nc(-c3ccc(O)c(O)c3)cs2)c1,40µM*,-10%,56µM*,28µM*,50µM*,u
CCOC(=O)NC(NC(=S)Nc1ccc(OC)cc1)C(Cl)(Cl)Cl (stereo not given),-4%,-12%,0%,6.3µM*,12%,13%
COc1ccc(C2CC(=O)c3cc(-c4nc(-c5ccc(Cl)cc5)cs4)c(=O)[nH]c3C2)cc1OC (stereo not given),u,x,3%,-38%[59 µM],x,36%
Cc1ccc(NCC(=O)N/N=C/c2cc(O)ccc2[N+](=O)[O-])cc1,u,-6%,-17%,50µM*,17%,13%
Cc1ccc(OC(C)C(=O)N/N=C/c2ccccn2)cc1 (stereo not given),71µM*,-2%,-9%,1.4µM*,-55%,39%
CC(=O)Nc1ccc2sc(C)nc2c1,-1%,-5%,-14%,x,3%,39%
CCCCC(=O)Nc1c(O)c2ccccc2[nH]c1=O,3%,2%,1%,u,10%,38%
S=c1[nH]nc(COc2ccccc2)n1/N=C/c1ccccc1Cl,-22%,27µM*,56µM*,2.2µM*,u,-1%
CCOc1ccc(NC(=O)CCN2CCN(S(=O)(=O)c3cc(Cl)ccc3OC)CC2)cc1,0%,-2%,-13%,u,8%,27%
COc1ccc(N=Cc2cc(Cc3ccccc3Cl)cc([N+](=O)[O-])c2O)cc1OC,u,u,u,40µM*,8%,-14%

# High-throughput results from PubChem.
